Measured values reported in paper PMC5540273 (PLoS ONE, 2017).

Assays:
Conditions in all cases: concentration: 1 μM,replicates: in singlicate; n = 1
[1] = system: T1, NIM1
T1 construct: gene MGC42105

[2] = system: NLK
[3] = system: T2, OSR1
T2 construct: gene OXSR1

[4] = system: PAK1
[5] = system: PAK2
[6] = system: PAK3
[7] = system: PAK4
[8] = system: PAK6
[9] = system: PAK7
[10] = system: T3, PCTK1
T3 construct: gene CDK16
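Note: KINOMEscan kinase panel screen.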

| SMILES | %Inh [1] [%] | %Inh [2] [%] | %Inh [3] [%] | %Inh [4] [%] | %Inh [5] [%] | %Inh [6] [%] | %Inh [7] [%] | %Inh [8] [%] | %Inh [9] [%] | %Inh [10] [%] |
| --- | --- | --- | --- | --- | --- | --- | --- | --- | --- | --- |
| CNC(=O)c1ccccc1Nc1nc(Nc2cccc(CS(C)(=O)=O)c2)ncc1C.O=CO [GSK1520489] | 97.4 | 39 | 28 | 64 | 52 | 97.8 | 55 | 79 | 85 | 6 |
| CCNCC(Cc1ccccc1)NC(=O)c1cc(Br)c(-c2ccnc3[nH]ccc23)s1.Cl.Cl (stereo not drawn) [GSK1383280] | 20 | 0 | 8 | 26 | 40 | 62 | 44 | 60 | 78 | 0 |
| CN(c1cccc(CNc2nc(Nc3ccc4c(c3)CC(=O)N4)ncc2C(F)(F)F)c1)S(C)(=O)=O | 0 | 8 | 0 | 15 | 42 | 0 | 11 | 14 | 13 | 0 |
| CC(C)c1nc(-c2cccc(NS(=O)(=O)c3ccccc3)c2)c(-c2ccnc(Nc3ccc4c(c3)CN(C)CC4)n2)s1 [GSK1649598] | 29 | 98.1 | 14 | 39 | 25 | 88 | 0 | 10 | 3 | 100 |
| CC(=O)Nc1ccc(-c2cc3ncnc(SCC(=O)O)c3s2)cc1 | 0 | 0 | 7 | 0 | 0 | 0 | 0 | 0 | 8 | 28 |
| Cl.Cl.NC[C@H](CC1CCCCC1)NC(=O)c1ccc(-c2ccnc3[nH]ccc23)s1 [GSK1581428] | 14 | 12 | 19 | 22 | 38 | 94.8 | 34 | 62 | 68 | 6 |
| N#Cc1cccc(C(=O)NC2CCN(c3ccnc(Nc4ccc(F)cc4)n3)C2)c1 (stereo not drawn) [GSK1379708] | 16 | 0 | 6 | 0 | 4 | 0 | 0 | 27 | 0 | 1 |
| Cc1cccc(-c2nc(Nc3ccncc3)c3sccc3n2)n1 [GW869641] | 35 | 60 | 24 | 15 | 30 | 50 | 23 | 11 | 2 | 22 |
| COc1cc(Nc2nccc(N3CCC(NC(=O)c4cccc(C#N)c4)C3)n2)cc(OC)c1OC (stereo not drawn) [GSK1379751] | 16 | 7 | 2 | 2 | 0 | 0 | 0 | 0 | 1 | 0 |
